Screening data (PubChem BioAssay)
This is a sample that favours compounds with a hit; in the whole collection about 0.92% have one here.
MEP2 TOR yeast: modulators of MEP2-GFP levels in yeast, primary screen, S. cerevisiae, multiplex flow cytometry, MLPCN library; S. cerevisiae MEP2-GFP strain, 3 h; 100% = DMSO control level; GFP response vs DMSO, % at 10 µM; 0.51% of 330,000 active;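 active means GFP response versus DMSO above a set limit, roughly screen mean plus 3 SD, cut at about 180% in these data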;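 further: median GFP fluorescence of the barcode-gated MEP2-GFP cells per well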
CIT2 TOR yeast: modulators of CIT2-GFP expression in yeast, primary screen, S. cerevisiae, GFP fusion, multiplex flow cytometry, MLPCN library; 0.065% of 320,000 active; S. cerevisiae CIT2-GFP strain, 3 h; 100 means same as DMSO wells; GFP response vs DMSO, % at 10 µM;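 active means GFP response relative to DMSO above a set limit, near the screen mean plus 3 SD, cut at about 150% in these data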;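 further: ratio of well median GFP fluorescence to mean of DMSO wells on the plate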
AGP1 TOR yeast: modulators of AGP1-GFP expression in yeast TOR pathway, primary screen, cell-based, multiplex flow cytometry, S. cerevisiae, MLPCN library; 3 h; GFP as percent of DMSO wells; GFP response vs DMSO, % at 10 µM; 0.02% of 320,000 active;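 active means GFP response relative to DMSO above a set limit, near screen average plus 3 SD, cut at about 150% in these data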;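 further: median GFP channel fluorescence of the gated AGP1 strain per well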
RPL19A TOR yeast: RPL19A-GFP expression modulators in yeast, primary screen, cell-based, S. cerevisiae, multiplex flow cytometry, MLPCN; S. cerevisiae RPL19A-GFP strain, 3 h; stronger effect = lower value; percent response vs DMSO, % at 10 µM; 0.3% of 330,000 active;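 active means percent response vs DMSO below 50%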;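 further: median channel GFP fluorescence of the barcoded RPL19A-GFP strain; ratio of sample median GFP to plate DMSO average so 100% = DMSO; lower means less RPL19A-GFP as with rapamycin TOR inhibition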
LAP4-GFP MLPCN: modulators of LAP4-GFP expression in yeast, primary screen, S. cerevisiae, multiplex flow cytometry, MLPCN library | 3 h; median GFP as percent of DMSO wells | GFP response vs DMSO, % at 10 µM | 0.34% of 320,000 active | AID 2023, 2009;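 active means GFP response vs DMSO above a set limit, about the screen mean plus 3 SD, cut at about 150% in these data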
LAP4-GFP pick2: LAP4-GFP expression modulators in yeast, confirmation, cell-based, second cherry pick, flow cytometry; shares compounds with LAP4-GFP MLPCN; S. cerevisiae LAP4-GFP strain, 3 h; GFP response vs DMSO, % at 10 µM; 20% of 590 active;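 active means GFP signal as percent of the solvent control above about 150%, meaning raised reporter expression, limit read from the data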;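 further: ratio of well median GFP fluorescence to plate DMSO mean so 100% = DMSO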
MEP2 cherry2: modulators of MEP2-GFP levels in yeast, confirmation, S. cerevisiae, flow cytometry GFP, second cherry picks; GFP response vs DMSO, % at 10 µM; shares compounds with LAP4-GFP MLPCN; 10% of 590 active; S. cerevisiae MEP2-GFP strain, 3 h;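 active means GFP signal above 150% of the solvent control wells, that is a rise of more than half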;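 further: median channel GFP fluorescence of all gated yeast cells per well; ratio of median GFP to plate DMSO average so 100% = DMSO level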
RPL19A GFP CP2: RPL19A-GFP modulators in TOR pathway yeast, confirmation, cell-based, S. cerevisiae, flow cytometry, second cherry pick | GFP response vs DMSO, % at 10 µM | AID 2623, 2010 | 3% of 590 active | S. cerevisiae RPL19A-GFP strain, 3 h; stronger effect = lower value; 100% means same as DMSO wells | shares compounds with LAP4-GFP MLPCN;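 active means under 65% GFP response relative to DMSO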;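 further: median GFP channel fluorescence per well over the all cells gate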
CIT2-GFP pick2: modulators of CIT2-GFP expression in yeast, confirmation, flow cytometry, second cherry pick, single plex; GFP response vs DMSO, % at 10 µM; shares compounds with LAP4-GFP MLPCN; 8% of 590 active; AID 2624, 2010; S. cerevisiae CIT2-GFP strain, 3 h; DMSO control wells read 100%;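 active means GFP response vs DMSO above about 150%, limit read from the data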;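 further: median green fluorescence per well over all gated yeast cells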
AGP1-GFP pick2: AGP1-GFP expression modulators, hit retest, confirmation, cell-based, flow cytometry, S. cerevisiae, cherry pick set 2 | shares compounds with LAP4-GFP MLPCN | S. cerevisiae AGP1-GFP strain, 3 h | percent response vs DMSO, % at 10 µM | 590 tested, under 10 active;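 active means over 150 percent of DMSO response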;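 further: median GFP channel fluorescence over all cells without mother daughter split; sample median GFP divided by mean DMSO control so 100% equals DMSO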
Yeast autofluor: compound autofluorescence in yeast s288c, dose response, artefact control for yeast TOR pathway GFP screen, s288c strain; shares compounds with LAP4-GFP MLPCN; S. cerevisiae s288c, 520 nm autofluorescence, flow cytometry, 3 h; stronger effect = higher value; zero means same as solvent-only cells; fluorescence change (kMESF span) at 33 µM; 610 tested, under 10 active; AID 2757, 2010;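 active means fluorescence span over the dose series, or activity score, above about 33, limit read from the data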
* hit, by the source's call; . = not tested or not shown.

SMILES	MEP2 TOR yeast	CIT2 TOR yeast	AGP1 TOR yeast	RPL19A TOR yeast	LAP4-GFP MLPCN	LAP4-GFP pick2	MEP2 cherry2	RPL19A GFP CP2	CIT2-GFP pick2	AGP1-GFP pick2	Yeast autofluor
C/C(=C\c1ccc(N(C)C)cc1)[N+](=O)[O-]	102	100	102	102	155*	103	93	98	111	99	.
O=C(CCc1ccc(O)cc1)N1C[C@H]2C[C@@H](C1)c1cccc(=O)n1C2	96	96	98	100	105	.	.	.	.	.	.
O=C1NC(=O)C(=Cc2ccc(-c3ccc(Cl)cc3)o2)C(=O)N1	90	57	66	71	263*	198*	123	84	103	89	0.5
Cc1ccc(-n2nc(C)cc2NC(=O)COc2cc(C)cc3oc(=O)c4c(c23)CCC4)cc1	110	102	.	102	109	.	.	.	.	.	.
CN1C(=O)C(c2ccc([N+](=O)[O-])cc2[N+](=O)[O-])C(=O)N(C)C1=O	105	86	87	108	92	.	.	.	.	.	.
CCCCCCCCc1ccc(O)cc1	99	89	97	98	111	.	.	.	.	.	.
Cc1cc(C)cc(NC(=O)CCNC(=O)N2C[C@H]3C[C@@H](C2)c2cccc(=O)n2C3)c1	106	97	98	96	101	.	.	.	.	.	.
